Source: PubChem BioAssay (NCATS)
Inconclusive results are not listed. The source made the active and inactive calls. The call rests on the fitted dose curve; in most records, active means well fitted inhibition curve with a large enough effect; inconclusive means small, poorly fitted or top-dose-only effect; inactive means flat fitted curve, though single readings scatter.

How the values were obtained:
[1] = tested on: CRL-7250; test: Cytotoxic Profiling of Annotated Libraries Using Quantitative High-Throughput Screening (AID 1296008); details: Five cell lines viability, CellTiter-Glo ATP luminescence, 48-72 h; max response: stronger effect = lower value; on max response: on the % scale 0 is the no-effect control and ±100 the full control effect
Method in brief: (§1)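 Cytotoxicity was measured as CellTiter-Glo ATP luminescence, read after 10 min at room temperature. Compound treatment of the cells lasted 48 or 72 hr at 37 degrees Celsius in a qHTS format.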

[2] = tested on: HEK293; test: as above; details: Five cell lines viability, CellTiter-Glo ATP luminescence, 48-72 h; max response: stronger effect = lower value
Method in brief: as §1

[3] = tested on: HaCat; test: as above; details: Five cell lines viability, CellTiter-Glo ATP luminescence, 48-72 h; max response: stronger effect = lower value
Method in brief: as §1

[4] = tested on: KB-3-1; test: as above; details: Five cell lines viability, CellTiter-Glo ATP luminescence, 48-72 h; max response: stronger effect = lower value
Method in brief: as §1

[5] = tested on: NIH3T3; test: as above; details: Five cell lines viability, CellTiter-Glo ATP luminescence, 48-72 h; max response: stronger effect = lower value
Method in brief: as §1

[6] = tested on: HACAT; test: qHTS assay to identify novel small-molecules to repurpose for Merkel cell carcinoma treatment (AID 1296009); details: MCC and control cell lines, CellTiter-Glo viability, 72 h; at 44.8 µM (top of the series) unless noted
Method in brief: (§2)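 Cell viability, measured as CellTiter-Glo luminescence, was normalized between DMSO and no-cell wells. The cells had been exposed to 8- or 11-point compound dilutions for 72 hr at 37 degree celsius.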

[7] = tested on: HEK293T; test: as above; details: MCC and control cell lines, CellTiter-Glo viability, 72 h; series mostly up to 44.8 µM
Method in brief: as §2

[8] = tested on: TAB113; test: qHTS profiling for inhibitors of Plasmodium falciparum proliferation (AID 504749);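 further: 0% = DMSO vehicle and full inhibition = artemisinin control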; details: P. falciparum in erythrocytes, SYBR Green DNA, 72 h; series mostly up to 28.7 µM
Method in brief: (§3)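 SYBR Green fluorescence of parasite DNA, read after lysis and overnight dark incubation, measured growth over 72 h in erythrocyte culture at 0.3% parasitemia and 2.5% hematocrit. Data normalised to DMSO and 0.29 uM artemisinin, with plate-drift correction.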

[9] = tested on: TAB165; test: as above; details: P. falciparum in erythrocytes, SYBR Green DNA, 72 h; series mostly up to 28.7 µM
Method in brief: as §3

[10] = tested on: W2; test: as above; details: P. falciparum in erythrocytes, SYBR Green DNA, 72 h; series mostly up to 28.7 µM
Method in brief: as §3
Further: nearly all actives have a fitted effect of over 60% in size.

NCCCC[C@H](NC(=O)[C@@H]1Cc2ccccc2CN1C(=O)CCC(=O)c1ccccc1)C(=O)NCC(c1ccccc1)c1ccccc1
inactive: outcome [1] | outcome [2] | outcome [3] | outcome [4] | max response [5] 3.99% | outcome [6] | Potency [7]

CC(=O)NC(CCC(=O)O)C(=O)NCCc1ccc(O)cc1 (stereo not given)
inactive: outcome [1] | outcome [2] | outcome [3] | outcome [4] | outcome [5] | outcome [6] | Potency [7]

CCC/C=C/C(=O)O[C@H]1CC(C)(C)CC2[C@]13[C@H](O)O[C@@]21CCC2[C@@]4(C)CC[C@H](O[C@@H]5O[C@H](C(=O)O)[C@@H](O)[C@H](O[C@@H]6O[C@H](CO)[C@H](O)[C@H](O)[C@H]6O[C@@H]6O[C@@H](C)[C@H](O)[C@@H](O)[C@H]6O[C@@H]6OC[C@](O)(CO)[C@H]6O)[C@H]5O[C@@H]5O[C@H](CO)[C@H](O)[C@H](O)[C@H]5O)C(C)(C)C4CC[C@@]2(C)[C@]1(C)C[C@H]3OC(C)=O (stereo not given in full)
inactive: max response [1] -6.81% | outcome [2] | outcome [3] | max response [4] 6.11% | max response [5] 0.954% | outcome [6] inactive [at 9.27 µM] | outcome [7] inactive [at 9.27 µM]

C[C@@H]1C(=O)O[C@H]2CC34[C@H]5C[C@@H](C(C)(C)C)C36[C@@H](OC(=O)[C@@H]6O)OC4(C(=O)O5)[C@]21O (stereo not given in full)
inactive: max response [1] -2.58% | outcome [2] | outcome [3] | max response [4] 9.69% | max response [5] 4.14% | outcome [6] | Potency [7]

CC(=O)OC[C@@]12[C@H](O)C[C@]3(C)C(=CCC4[C@@]5(C)CC[C@H](O[C@@H]6O[C@H](C(=O)O)[C@@H](O[C@@H]7O[C@H](CO)[C@@H](O)[C@H](O)[C@H]7O)[C@H](O)[C@H]6O[C@@H]6O[C@H](CO)[C@@H](O)[C@H](O)[C@H]6O)[C@](C)(CO)C5CC[C@]43C)[C@@H]1CC(C)(C)[C@@H](OC(C)=O)[C@@H]2O (stereo not given in full)
inactive: outcome [1] | outcome [2] | outcome [3] | max response [4] 6.14% | max response [5] 0.485% | outcome [6] inactive [at 9.27 µM] | outcome [7] inactive [at 9.27 µM]

NC(=O)c1cccc(-c2cc(O)cc(OC(=O)NC3CCCCC3)c2)c1
inactive: outcome [1] | outcome [2] | outcome [3] | outcome [4] | max response [5] -15.7% | outcome [6] inactive [at 17.4 µM] | Potency [7]

COc1cccc(-n2nc(C(=O)O)cc2-c2ccc(C3CCCCC3)c(Cl)c2)c1
inactive: outcome [1] | outcome [2] | outcome [3] | outcome [4] | max response [5] 2.94% | outcome [6] | Potency [7]

CC(=O)NCCCCn1c2c(c3ccccc31)C(=O)NCC2
inactive: max response [1] 4.55% | outcome [2] | outcome [3] | outcome [4] | outcome [5] | outcome [6] | Potency [7]

Cc1nnc(C(C)C)n1C1CC2CCC(C1)N2CCC(NC(=O)C1CCC(F)(F)CC1)c1ccccc1 (stereo not given)
inactive: max response [1] -10.9% | outcome [2] | outcome [3] | max response [4] 8.02% | max response [5] -0.909% | outcome [6] | Potency [7]

O=C(O)c1ccc(CCCc2ccc(OCCc3ccc(F)cc3)cc2)o1
inactive: max response [1] -2.7% | outcome [2] | outcome [3] | outcome [4] | outcome [5] | outcome [6] | Potency [7]

CC1OC(OC2C(C)OC(OC3C(OC(=O)/C=C/c4ccc(O)cc4)C(CO)OC(OC4(COC(=O)/C=C/c5ccc(O)cc5)OC(CO)C(O)C4O)C3OC3OCC(O)(CO)C3O)C(O)C2O)C(O)C(O)C1O (stereo not given)
inactive: max response [1] -0.0903% | outcome [2] | outcome [3] | max response [4] 4.29% | outcome [5] | outcome [6] inactive [at 9.27 µM] | outcome [7] inactive [at 9.27 µM]

CC1(CO)CC[C@]2(C(=O)O[C@@H]3O[C@H](CO)[C@@H](O)[C@H](O)[C@H]3O)CC[C@]3(C)C(=CCC4[C@@]5(C)CC[C@H](O[C@@H]6O[C@H](C(=O)O)[C@@H](O)[C@H](O)[C@H]6O)C(C)(C)C5CC[C@]43C)C2C1 (stereo not given in full)
inactive: max response [1] -1.41% | outcome [2] | max response [3] 1.75% | outcome [4] | outcome [5] | outcome [7] inactive [at 9.27 µM]

COC(=O)C[C@@H]1C(C(=O)O)=CO[C@@H](O[C@@H]2O[C@H](CO)[C@@H](O)[C@H](O)[C@H]2O)/C1=C\COC(=O)/C=C\c1ccccc1
inactive: max response [1] -11.7% | outcome [2] | outcome [3] | max response [4] -0.0915% | max response [5] -14.1% | outcome [6] inactive [at 17.4 µM] | Potency [7]

O=C(c1ccc(C#Cc2cccc(F)c2)cn1)N1CC2CC2C1 (stereo not given)
inactive: outcome [1] | outcome [2] | outcome [3] | outcome [4] | max response [5] 3.17% | outcome [6] | Potency [7]

CC1CC(=O)C2=C(O1)OC1(C)CCC3C(C)(C)C=CC(=O)C3(C)C1C2 (stereo not given)
inactive: max response [1] -3.54% | outcome [2] | outcome [3] | outcome [4] | outcome [5] | outcome [6] | Potency [7]

O=C(/C=C/c1ccc(O)cc1)OC[C@]12O[C@H]1[C@@H](O)[C@@H]1C=CO[C@@H](O[C@@H]3O[C@H](CO)[C@@H](O)[C@H](O)[C@H]3O)[C@@H]12
inactive: max response [1] -7.12% | outcome [2] | outcome [3] | max response [4] 8.48% | outcome [5] | outcome [6] inactive [at 17.4 µM] | Potency [7]

CC1(C)NC2N(C1=O)c1ccccc1C2(O)CC(C(=O)O)n1cnc2ccccc2c1=O (stereo not given)
inactive: outcome [1] | outcome [2] | max response [3] -3.78% | outcome [4] | max response [5] -5.13% | Potency [7]

OC[C@H]1O[C@@H](Oc2cc(O)cc(/C=C/c3ccc(O)cc3)c2)[C@H](O)[C@@H](O)[C@@H]1O
inactive: outcome [1] | outcome [2] | outcome [3] | outcome [4] | outcome [5] | outcome [6] | Potency [7]

COc1ccc2c3c1O[C@H]1C[C@@H](O)C=C[C@@]31CCN(C)C2
inactive: Potency [8] | Potency [9] | Potency [10] | outcome [1] | outcome [2] | outcome [3] | outcome [4] | max response [5] -4.93% | outcome [6] | Potency [7]

CC(/C=C/C1(O)C(C)CC(O)CC1(C)C)OC1OC(CO)C(O)C(O)C1O (stereo not given)
inactive: max response [1] 1.42% | outcome [2] | max response [3] -9.66% | outcome [4] | outcome [5] | Potency [7]

CC1=CC(=O)C2C(C)(C)CCCC2(C)C12CCC1(COC(=O)C1)O2 (stereo not given)
inactive: max response [1] -1.45% | outcome [2] | outcome [3] | max response [4] 5.32% | max response [5] -3.33% | outcome [6] | Potency [7]

COc1cc2c(cc1O)C1(Cc3ccc4c(c3C1=O)OCO4)N(C)CC2 (stereo not given)
inactive: max response [1] 3.99% | outcome [2] | outcome [3] | max response [4] 1.1% | outcome [5] | outcome [6] | Potency [7]

CC(=O)O[C@@H]1[C@H](O[C@@H]2OC[C@](O)(CO)[C@H]2O)[C@@H](O[C@@H]2O[C@@H](C)[C@H](O)[C@@H](O)[C@H]2O)[C@H](OC(=O)[C@]23CCC(C)(C)C[C@H]2C2=CCC4[C@@]5(C)C[C@H](O)[C@H](O[C@@H]6O[C@H](C(=O)O)[C@@H](O)[C@H](O)[C@H]6O)[C@@](C)(C(=O)O)C5CC[C@@]4(C)[C@]2(C)CC3)O[C@@H]1C (stereo not given in full)
inactive: max response [1] -0.437% | outcome [2] | outcome [3] | outcome [4] | max response [5] 2.52% | outcome [6] inactive [at 9.27 µM] | outcome [7] inactive [at 9.27 µM]

CCNC(=O)[C@H]1O[C@H](n2cnc3c(NCC(c4ccccc4)c4ccccc4)nc(C(=O)NCCNC(=O)NC4CCN(c5ccccn5)CC4)nc32)[C@H](O)[C@@H]1O
inactive: max response [1] -2.5% | outcome [2] | max response [3] -11.9% | max response [4] 2.94% | max response [5] 1.64% | Potency [7]

COC(=O)C12C(=O)C(C)=C(O)C1(C)C(C)=CC1C34CCC(OC3=O)C(C)(C)C4CCC12C (stereo not given)
inactive: max response [1] -4.32% | outcome [2] | max response [3] 1.85% | max response [4] 6.41% | outcome [5] | Potency [7]

C=C1CC2C3(C)C(O)CC(=O)C(C)(C)C3C(OC(C)=O)C(OC(C)=O)C2(C)C2C(=O)OC(C)(C(=O)OC)C(=O)C12C (stereo not given)
inactive: outcome [1] | outcome [2] | max response [3] 3.78% | max response [4] 5.29% | outcome [5] | Potency [7]

CC1CCC2(C)C(CC(O)C(O)C23CO3)C1(C)CCC1=CC(O)OC1=O (stereo not given)
inactive: max response [1] 3.32% | outcome [2] | max response [3] 0.263% | max response [4] -2.97% | max response [5] -4.84% | Potency [7]
